PubChem BioAssay AID1159580 (chemical genetic matrix, 2015)
Several values for one entry are separate records, joined by “and”; a condition that tells them apart may be missing. Equal entries are not always repeated. About 2,000 (36%) of roughly 5,500 compounds were called active. About 18% were inconclusive and are not listed. The list shows a part of the results. A number with no mark means an inactive call. Cut-off read from the data, not from the text of the source: active = normalized growth mostly below about 0.91 (no sharp cut-off); inconclusive = no clear call, values can overlap the other calls; inactive = mostly above about 0.92.

Assay: chemical genetic growth profiling, strain panel (AID 1159580);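 note: tested at 20 µM; growth read once vehicle control cultures reached saturation at 30 °C; 1 = growth at the plate median or of vehicle wells; lower values mean less growth of the strain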
Settings: S. cerevisiae deletion strains, growth OD

Cc1cc(=O)oc2cc(O)c(O)cc12 showed a normalized growth (locus YAL021C, strain ccr4, hits give low values) of 1.01, a normalized growth (locus YAL026C, strain drs2, hits give low values) of 0.996 and a normalized growth (locus YAL030W, strain snc1, hits give low values) of 1. For the same molecule, the normalized growth (locus YBL061C, strain skt5, hits give low values) was 0.999, the normalized growth (locus YBR009C, strain hhf1, hits give low values) was 0.963 and the normalized growth (locus YBR021W, strain FUR4, hits give low values) was 1.02. It also gave a normalized growth (locus YBR023C, strain chs3, hits give low values) of 0.998, a normalized growth (locus YBR171W, strain sec66, hits give low values) of 0.987 and a normalized growth (locus YBR229C, strain ROT2, hits give low values) of 1. The normalized growth (locus YBR231C, strain swc5, hits give low values) was 0.995, the normalized growth (locus YBR279W, strain paf1, hits give low values) was 0.987 and the normalized growth (locus YCL011C, strain gbp2, hits give low values) was 0.994. For the same molecule, the normalized growth (locus YCL016C, strain dcc1, hits give low values) was 1, the normalized growth (locus YCL029C, strain bik1, hits give low values) was 0.974 and the normalized growth (locus YCL061C, strain MRC1, hits give low values) was 0.989. The normalized growth (locus YCL069W, strain vba3, hits give low values) was 0.99, the normalized growth (locus YCR088W, strain abp1, hits give low values) was 1 and the normalized growth (locus YDL005C, strain med2, hits give low values) was 0.98. The normalized growth (locus YDL035C, strain GPR1, hits give low values) was 0.973, the normalized growth (locus YDL040C, strain nat1, hits give low values) was 0.983 and the normalized growth (locus YDL074C, strain BRE1, hits give low values) was 0.976. The normalized growth (locus YDL101C, strain DUN1, hits give low values) was 0.958, the normalized growth (locus YDL134C, strain PPH21, hits give low values) was 0.955 and the normalized growth (locus YDL185W, strain tfp1, hits give low values) was 0.979. It also gave a normalized growth (locus YDL192W, strain arf1, hits give low values) of 0.961, a normalized growth (locus YDR001C, strain nth1, hits give low values) of 0.998 and a normalized growth (locus YDR069C, strain doa4, hits give low values) of 0.994. For the same molecule, the normalized growth (locus YDR101C, strain arx1, hits give low values) was 0.973, the normalized growth (locus YDR137W, strain rgp1, hits give low values) was 0.964 and the normalized growth (locus YDR159W, strain sac3, hits give low values) was 0.997. The normalized growth (locus YDR162C, strain NBP2, hits give low values) was 0.985, the normalized growth (locus YDR195W, strain ref2) was 1.05 and the normalized growth (locus YDR297W, strain sur2, hits give low values) was 0.995. It also gave a normalized growth (locus YDR318W, strain mcm21, hits give low values) of 0.966, a normalized growth (locus YDR334W, strain swr1, hits give low values) of 0.99 and a normalized growth (locus YDR335W, strain msn5, hits give low values) of 0.994. For the same molecule, the normalized growth (locus YDR388W, hits give low values) was 0.99, the normalized growth (locus YDR392W, strain spt3, hits give low values) was 0.91 and the normalized growth (locus YDR502C, strain sam2, hits give low values) was 0.974. It also gave a normalized growth (locus YEL003W, strain gim4, hits give low values) of 0.981, a normalized growth (locus YEL037C, strain rad23, hits give low values) of 0.991 and a normalized growth (locus YEL061C, strain CIN8 (second series), hits give low values) of 0.988. For the same molecule, the normalized growth (locus YEL061C, strain CIN8, hits give low values) was 0.999, the normalized growth (locus YER015W, strain faa2, hits give low values) was 0.998 and the normalized growth (locus YER016W, strain bim1, hits give low values) was 0.995. The normalized growth (locus YER110C, hits give low values) was 0.973, the normalized growth (locus YER111C, strain swi4, hits give low values) was 1.01 and the normalized growth (locus YER155C, strain BEM2 (second series), hits give low values) was 0.787 (active). The normalized growth (locus YER155C, strain BEM2, hits give low values) was 1.01, the normalized growth (locus YER167W, strain BCK2, hits give low values) was 1.02 and the normalized growth (locus YFR010W, strain ubp6, hits give low values) was 0.997. It also gave a normalized growth (locus YGL078C, strain dbp3, hits give low values) of 0.959, a normalized growth (locus YGL086W, strain mad1, hits give low values) of 0.993 and a normalized growth (locus YGL167C, strain pmr1, hits give low values) of 0.99. For the same molecule, the normalized growth (locus YGL173C, strain kem1, hits give low values) was 0.978, the normalized growth (locus YGL227W, strain vid30, hits give low values) was 1 and the normalized growth (locus YGL240W, strain doc1, hits give low values) was 0.952. It also gave a normalized growth (locus YGL248W, strain PDE1, hits give low values) of 0.98, a normalized growth (locus YGL253W, strain hxk2, hits give low values) of 1 and a normalized growth (locus YGR078C, strain PAC10, hits give low values) of 0.983. The normalized growth (locus YGR135W, strain pre9, hits give low values) was 0.957, the normalized growth (locus YGR229C, strain SMI1, hits give low values) was 0.974 and the normalized growth (locus YGR252W, strain gcn5, hits give low values) was 0.79. The normalized growth (locus YHR013C, strain ard1, hits give low values) was 0.985, the normalized growth (locus YHR027C, strain rpn1, hits give low values) was 1 and the normalized growth (locus YHR030C, strain SLT2, hits give low values) was 1.01 and 0.905. For the same molecule, the normalized growth (locus YHR079C, strain IRE1 (second series), hits give low values) was 1.01, the normalized growth (locus YHR079C, strain IRE1, hits give low values) was 0.901 and the normalized growth (locus YHR094C, strain hxt1, hits give low values) was 1.02. For the same molecule, the normalized growth (locus YHR129C, strain ARP1, hits give low values) was 0.999, the normalized growth (locus YHR142W, strain chs7, hits give low values) was 0.958 and the normalized growth (locus YHR200W, strain rpn10, hits give low values) was 0.972. The normalized growth (locus YIL066C, strain RNR3, hits give low values) was 1, the normalized growth (locus YIL073C, strain SPO22, hits give low values) was 1 and the normalized growth (locus YIL125W, strain kgd1, hits give low values) was 1.01. It also gave a normalized growth (locus YIR030C, strain dcg1, hits give low values) of 0.99, a normalized growth (locus YJL092W, strain hpr5, hits give low values) of 0.993 and a normalized growth (locus YJL095W, strain BCK1 (second series), hits give low values) of 0.998. The normalized growth (locus YJL095W, strain BCK1, hits give low values) was 0.932 and 0.924, the normalized growth (locus YJL115W, strain asf1, hits give low values) was 0.994 and the normalized growth (locus YJL129C, strain trk1, hits give low values) was 1.05. For the same molecule, the normalized growth (locus YJL134W, strain LCB3, hits give low values) was 1.01, the normalized growth (locus YJL154C, strain vps35, hits give low values) was 1.01 and the normalized growth (locus YJL164C, strain tpk1, hits give low values) was 0.973. It also gave a normalized growth (locus YJL166W, strain qcr8, hits give low values) of 0.995, a normalized growth (locus YJL168C, strain set2, hits give low values) of 1 and a normalized growth (locus YJL187C, strain SWE1 (second series), hits give low values) of 0.991. For the same molecule, the normalized growth (locus YJL187C, strain SWE1, hits give low values) was 0.999.
